About 2,400 (1.1%) of roughly 220,000 compounds were called active. Another 7% or so got no clear call; they are omitted. The full list was thinned out, with actives kept by preference. A number with no mark means an inactive call. Calls follow the shape of the dose curve; as a rule, active = well fitted inhibition curve with a large enough effect; inconclusive = small, poorly fitted or top-dose-only effect, or effect the other way; inactive = no such curve, though single readings can be large or run the other way.
Assay: qHTS Multiplex Assay to Identify Dual Action Probes in a Cell Model of Huntington: Aggregate Formation (GFP); also: nearly all actives have a fitted effect of over 60% in size
Details: PC12 HttQ103-GFP aggregates, Acumen cytometry, 40 h; series mostly up to 9.22 µM; activity change, negative = inhibition: at the top concentration
From the text: NIH Chemical Genomics Center [NCGC]
NIH Molecular Libraries Probe Production centers Network [MLPCN]
Assay Submitter (PI): Wei Zheng
Huntington's disease is a neurodegenerative disorder caused by a trinucleotide repeat expansion in Exon 1 of the Huntingtin gene. The CAG trinucleotide encodes glutamine and polyglutamine expansions cause cell death in selective areas of the brain. Huntington polyglutamine repeats have the tendency to form aggregates which are observable in later stages of the disease. The exact nature of the aggregates, whether toxic, protective, or insignificant, is unclear.
A stable PC12 cell line containing a gene fusion of Exon 1 of the Huntingtin gene linked to GFP under the control of the inducible ecdysone promoter were used as the cell-based model of Huntington Disease for high throughput screening. Exon 1 of the Huntingtin gene contained an expansion of 103 polyglutamines (Q103) which, when expressed, caused cell death and distinct, bright GFP aggregates. The amount of cell death and the size and intensity of GFP aggregates increased over time and induction level. The cell death were quantified with a measurement of ATP content in the cells. A maximal 40-50% of cell death was observed when the Huntington gene was induced in this cell line.
We optimized this assay in a homogeneous 1536 well format. A quantitative high throughput screen (qHTS) was conducted on the PC12 cells which were induced to express the toxic fusion construct. Small molecules which reduced aggregate formation were identified bu using a laser scanning cytometer calibrated to detect the aggregates in cell lysates.
PC12 cells stably containing a construct with an ecdysone inducible promoter expressing GFP fused to the exon 1 of HTTQ103 (Huntington protein which containing a 103 ployglutamine expansion) were used.
NCGC Assay Protocol Summary:
Sequence, Parameter, Description
1, Reagent, 5 uL 1500 cells/well 1536 TC treated White clear bottom plate
2, Compound, 23 nL Tebufenozide inducer (100 nM final) to all columns
3, Compound, 23 nL 40 uM to 0.5 nM Libraries
5, Reagent, 5 ul ATPLite cell death assay reagent
6, Detector, Aggregate quantitation by Acumen Explorer
Media consisted of phenol red free DMEM + 5% equine serum (Hyclone # SH30072.03 ), 5% supplemented Bovine Calf Serum (Hyclone # SH30074.03 ), 1x pen/strep, no G418
Acumen Explorer was used to quantitate GFP aggregates using the following criteria: […] laser excitation, 500-530 nm emission, the PMT was set at a voltage of 450 volts, and objects ranging in size of […] in size having a signal of 6 STDEV above background were collected.
Control columns: 1 = DMSO, 2= 2 uM teb dilns (1:1), 4 = 100 nM Teb inducer. Sample columns received 100 nM Teb.
% is scaled to controls: 0 for no effect and ±100 for the full control effect; potency is read from the fitted curve at half-maximal effect.

Row | Structure (SMILES) | activity change, negative = inhibition | Potency
1 | O=S(=O)(c1ccc(F)cc1)N1CC=C(c2ccccc2)CC1 | -11.9% | 
2 | CC(C)(O)c1ccccc1CC[C@H](SCC1(CC(=O)O)CC1)c1cccc(/C=C/c2ccc3ccc(Cl)cc3n2)c1 | 6.98% [at 46.1 µM] | 
3 | Cc1ccc(NNC(=O)c2cccs2)cc1Cl | 19% | 
4 | Cc1cccc(CSc2nnc(Cn3c(=O)sc4ccccc43)n2C)c1 | -12.4% [at 46.1 µM] | 
5 | O=C(NNS(=O)(=O)Cc1ccccc1)c1ccc([N+](=O)[O-])cc1 | -27.8% | 
6 | COc1ccc(Cc2cc(-c3ccc(F)cc3)n[nH]c2=O)cc1 | -2.71% | 
7 | O=C(NCCCN1CCOCC1)c1ccc(N2CCCC2)c([N+](=O)[O-])c1 | 3.94% | 
8 | Cc1cc(C)cc(OCC(=O)O/N=C(\N)Cc2ccc([N+](=O)[O-])cc2)c1 | -1.2% | 
9 | Cc1cc(CO)nn1-c1ccc([N+](=O)[O-])cc1 | 9.64% | 
10 | COC(=O)c1ccccc1NC(=O)CSc1nnnn1C | -29.7% [at 46.1 µM] | 
11 | COc1ccc2c(c1)SC(C)CC2=O (stereo unspecified) | 16.9% [at 46.1 µM] | 
12 | CN(C)c1ccnc2sc3c(=O)n(Cc4ccccc4)cnc3c12 |  | 7.08 µM (active)
13 | Cc1ccc(F)cc1NC(=O)Cc1nn(C)c(=O)c2ccccc12 |  | 14.1 µM (active)
14 | Cn1nc(C(F)(F)F)c(C(=O)Nc2cccc(C(F)(F)F)c2)c1SCc1ccc(Cl)cc1 |  | 12.6 µM (active)
15 | COC(=O)c1ccc(Cc2ccccc2)o1 |  | 0.0004 µM (active)
16 | Cc1ccc(N2C(=O)CN=C2Nc2nc(C)cc(C)n2)cc1 | 8.49% | 
17 | CCNC(=S)N1CCN(C(=O)c2ccco2)CC1 | 9.98% [at 46.1 µM] | 
18 | O=C(NCc1ccncc1)C(=O)NCc1ccco1 | -9.62% [at 46.1 µM] | 
19 | O=C1C2C3C=CC(C3)C2C(=O)N1c1ccc(S(=O)(=O)Nc2nccs2)cc1 (stereo unspecified) | 28.1% | 

Row | Structure (SMILES) | activity change, negative = inhibition | Potency
20 | CCn1c(SCc2ccc(C)cc2)nnc1-c1nn(-c2ccccc2)ccc1=O | 9.93% [at 46.1 µM] | 
21 | NC(=O)c1sc2nc3c(c(-c4ccccc4)c2c1N)CCC3 |  | 7.08 µM (active)
22 | N#Cc1c(NC(=O)c2ccc(N3CCOCC3)c([N+](=O)[O-])c2)sc2c1CCCC2 |  | 5.62 µM (active)
23 | CCOC(=O)N1CCN(Cc2nc3c(c(=O)n(C)c(=O)n3C)n2Cc2ccccc2)CC1 | 6.2% [at 46.1 µM] | 
24 | COc1ccc(OCCC(=O)c2ccc(OC)cc2)cc1 | 18.6% | 
25 | Cc1ccc(N=Nc2c(C)[nH]n(-c3ccccc3)c2=O)cc1 | 0% | 
26 | Cc1ccc(C)c2c1cc(C)c1nnc(SCC(=O)Nc3cccc(C(=O)O)c3)n12 | -40.5% | 
27 | CN(C)c1ccc(/C=N/N(Cc2ccccc2)c2ccccc2)cc1 | 0.998% [at 46.1 µM] | 
28 | Cc1[nH]n(-c2cccc(Cl)c2)c(=O)c1/C=N/n1c(C)nc2ccccc2c1=O | -27.5% [at 46.1 µM] | 
29 | CCN1/C(=C/C(=S)Nc2ccccc2)Sc2ccccc21 | 4.06% | 
30 | O=C(O)CC1=C(Nc2ccccc2)C(=O)N(c2ccccc2)C1c1ccc(Cl)cc1 (stereo unspecified) | 16.1% | 
31 | O=C1CCCC(O)=C1N=Nc1ccc(S(=O)(=O)N2CCOCC2)cc1 | -29.6% | 
32 | COC(=O)c1sccc1NC(=O)CC1C(=O)NCCN1C(=O)Nc1ccc(F)cc1F (stereo unspecified) | -10.3% | 
33 | CCOc1cc(N2CCOCC2)c(OCC)cc1NC(=O)c1ccc(C)s1 | 4.22% | 
34 | CCc1ccc(-c2nn(-c3ccccc3)cc2CSC(=N)N)cc1 |  | 17.8 µM (active)
35 | CC(C)CN(CC(C)C)CC(O)CN(c1ccccc1)S(=O)(=O)c1ccccc1[N+](=O)[O-] (stereo unspecified) | -1.18% | 
36 | CCOC(=O)N1CCN(C(=O)c2cc3c(-c4ccc(Cl)cc4)nn(C)c3s2)CC1 | 5.53% [at 46.1 µM] | 
37 | COC(=O)c1ccccc1NC(=O)c1ccccc1NS(C)(=O)=O | 3.87% [at 46.1 µM] | 
38 | CSc1nc(-c2ccccc2)nc(C(Cl)Cl)n1 |  | 11.2 µM (active)

Row | Structure (SMILES) | activity change, negative = inhibition | Potency
39 | C#CCNc1ccc(C(=O)OCC)cc1 | -0.897% | 
40 | CCOc1ccc(NC(=O)CCC(=O)N/N=C/c2ccc([N+](=O)[O-])s2)cc1 | -1.14% [at 46.1 µM] | 
41 | CCOc1ccccc1N1CN(Cc2ccccc2)CNC1=S | -10.6% | 
42 | OCC(CO)NC1C[C@](O)(CO)[C@@H](O)[C@H](O)[C@H]1O (stereo partly specified) | -1.34% [at 46.1 µM] | 
43 | CCOC(=O)CSc1nnc(NC(=O)c2cccc(S(=O)(=O)N3CCCCC3)c2)s1 | 0.38% [at 46.1 µM] | 
44 | CC(C)(C)C(=O)NNC(=O)c1ccc(Oc2cc(Cl)cc(Cl)c2)o1 | -4.94% | 
45 | O=C(C1=C(O)C(=O)N(CCOCCO)C1c1ccccn1)c1cccs1 (stereo unspecified) | -9.5% | 
46 | Cn1c(=O)n(C)c(=O)n(CC(=O)N2CCCCC2)c1=O |  | 3.55 µM (active)
47 | C=C(C)CNC(=S)Nc1ccc(S(=O)(=O)Nc2cnc3ccccc3n2)cc1 | 0% | 
48 | CC[n+]1c(C)n(-c2ccccc2)c2ccc(NC(C)=O)cc21 |  | 3.98 µM (active)
49 | CN(C)/C=C/c1c(C#N)c(=O)ncn1Cc1ccccc1 | 13.8% [at 46.1 µM] | 
50 | O=C(CC(=O)Nc1ccc(Cl)c(Cl)c1)N/N=C/c1ccc(O)cc1 | -2.59% [at 46.1 µM] | 
51 | CCOC(=O)c1c(NC(=O)c2ccc(N3CCOCC3)c([N+](=O)[O-])c2)sc(C)c1C | -1.54% [at 46.1 µM] | 
52 | CCC(=O)/C=C1\Sc2ccccc2N1CC | -1.12% [at 46.1 µM] | 
53 | Cn1nccc1CNC(=O)c1ccnn1C | 17.5% [at 46.1 µM] | 
54 | CCOC(=O)c1ccc(N=C2SC(C(=O)NC)CC(=O)N2CCc2ccccc2)cc1 (stereo unspecified) | -13.4% | 
55 | COc1ccc(-c2nn(C)c(=O)c3ccccc23)cc1NC(=O)COc1ccccc1 | -17.9% [at 46.1 µM] | 
56 | Cc1[nH]n(-c2ccccc2)c(=O)c1/C=N/NC(=O)c1ccoc1C |  | 7.08 µM (active)
